About 550 (1.1%) of roughly 48,000 compounds were called active. Not shown: some 4% with an inconclusive outcome. The sample holds actives, similar compounds and a random draw of the others, so the mix is not that of the screen. Values without a mark were called inactive. Rule as the data show it: active = potency below about 15 µM; inconclusive = mostly about 16 µM to 33 µM; inactive = weaker than that.
What follows are compounds tested against Lysosomal acid glucosylceramidase (Homo sapiens) (UniProt P04062) (assay: Glucocerebrosidase). Settings: purified enzyme, resorufin glucoside fluorescence (screen aimed at inhibitors), 20 min.
From the text: NCGC Assay Overview: Beta-glucocerebrosidase catalyzes the hydrolysis of beta-glucocerebroside to glucose and ceramide. The inherited deficiency of beta-glucocerebrosidase results in Gaucher disease, which is characterized by a wide variety of symptoms including hepatosplenomegaly, anemia, thrombocytopenia, bony lesions and bone marrow infiltration with characteristic storage cells, known as Gaucher cells. There are also forms of the disorder affecting the central nervous system. Patients with the same genotypes can manifest with diverse clinical presentations and it is believed that improper folding and trafficking of beta-glucocerbrosidase may contribute to the phenotypes observed. Low molecular weight molecules, acting as chaperones, may potentially restore trafficking of misfolded beta-glucocerebrosidase from the endoplasmic reticulum to the lysosomes, thereby enhancing functional lysosomal beta-glucocerebrosidase activity. Using normal beta-glucocerebrosidase, an assay was developed to screen for small molecule inhibitors that could potentially act as molecular chaperones on the mutant forms [developed with NIH investigator Dr. Ellen Sidransky's laboratory]. Two pro-fluorescent substrates were chosen for two screens against a small molecule library. One beta-glucocerebrosidase assay used Resorufin beta-D-Glucopyranoside (Marker Gene Technology Inc.), generating a red fluorescent product. The second assay used Fluorescein di-beta-D-Glucopyranoside, generating a blue fluorescent product. […] The IC50 values of Conduritol B Epoxide, a known glucocerebrosidase inhibitor, were determined to be 87.5 uM and 117 uM, respectively. The use of two difference pro-fluorescent substrates in the screens helped to eliminate false positives. All compounds were screened in a titration series resulting in AC50s (e.g., IC50s or EC50s).
NCGC Assay Protocol Summary: Both enzyme and substrate were diluted in buffer composed of 50mM citric acid/KH2PO4, 10mM sodium taurocholate and 0.01% tween-20 at pH 5.9. The final concentration of the enzyme was 0.2 nM in both assays. The compound library was titrated in 7 to 15 concentrations for the primary screens with a final concentration ranging from 0.6 nM to 50 uM. This particular assay protocol is for the "red" substrate, and it was performed in 1536-well plate format as follows: Red fluorescence substrate assay: 2 uL enzyme 23 nL compound 1 uL substrate (final concentration of 30 uM) Incubate at room temperature (RT) for 20 minutes Read the plate in Viewlux plate reader (Ex=548(7) and Em=600(10)).
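Also: the screen sought inhibitors.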
Potency is read from the fitted curve at half-maximal effect.

Chain of Lysosomal acid glucosylceramidase (Homo sapiens) (P04062 whole entry, looked up): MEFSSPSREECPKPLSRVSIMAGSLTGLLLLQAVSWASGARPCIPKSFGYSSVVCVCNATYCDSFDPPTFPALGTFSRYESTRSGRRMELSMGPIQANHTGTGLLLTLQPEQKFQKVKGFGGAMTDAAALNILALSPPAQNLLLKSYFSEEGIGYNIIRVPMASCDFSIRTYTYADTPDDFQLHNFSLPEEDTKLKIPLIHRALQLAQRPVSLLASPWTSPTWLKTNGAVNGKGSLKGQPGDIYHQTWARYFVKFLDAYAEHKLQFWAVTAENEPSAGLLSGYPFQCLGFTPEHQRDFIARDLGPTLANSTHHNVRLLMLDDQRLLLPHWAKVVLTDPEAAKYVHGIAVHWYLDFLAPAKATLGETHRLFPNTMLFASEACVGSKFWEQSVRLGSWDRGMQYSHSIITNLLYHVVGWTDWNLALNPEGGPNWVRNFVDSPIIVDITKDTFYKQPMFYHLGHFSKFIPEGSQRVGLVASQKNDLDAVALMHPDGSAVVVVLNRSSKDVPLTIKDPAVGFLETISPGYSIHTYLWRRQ

SMILES	Potency
Cc1ccc(S(=O)(=O)NCc2csc(C)n2)c(C)c1	> 76.9 µM
O=C(CSc1nnc(-c2ccccc2)o1)N1CCOCC1	> 76.9 µM
CCN(CC)CCN1C(=O)C(=O)/C(=C(/O)c2ccc(OC)c(OC)c2)C1c1ccccn1 (stereo not given)	> 76.9 µM
CCNC(=O)CN(c1ccc(C)cc1)S(=O)(=O)c1ccc(SC)cc1	> 76.9 µM
CCOc1ccc(NC(=O)N2CC=C(n3c(=O)[nH]c4ccccc43)CC2)cc1	> 76.9 µM
CCOC(=O)C1CCN(C(=O)Cn2cc(C#N)c3ccccc32)CC1	> 76.9 µM
Cc1ccc2nc(S(=O)(=O)O)[nH]c2c1	> 76.9 µM
CC(=O)c1cccc(S(=O)(=O)N2CCC(n3nnc4cc(F)ccc43)CC2)c1	> 76.9 µM
O=C(Nc1cnccn1)c1cccnc1	> 76.9 µM
O=S(=O)(NCc1ccccn1)c1ccc(Br)s1	> 76.9 µM
O=C(OCC(O)C(O)COC(=O)c1ccccc1)c1ccccc1 (stereo not given)	> 76.9 µM
O=C(Cn1c(-c2ccccn2)nc2ccccc21)NCCN1CCOCC1	> 76.9 µM
CCOC(=O)CNC(=O)CSc1nnc(COc2ccc(Cl)cc2)n1CC	> 76.9 µM
CCn1c(COc2ccccc2)nnc1SCC(=O)Nc1ccc2c(c1)OCCO2	> 76.9 µM
CCOC(=O)c1sc(NC(=S)n2cc(C)cn2)c(C(=O)OCC)c1C	> 76.9 µM
c1ccc(-c2cc(-c3nnc4sc(-c5ccccn5)nn34)[nH]n2)cc1	> 76.9 µM
COc1ccc(C2N=C(N)N=C(N)N2c2ccccc2)cc1OC (stereo not given)	> 76.9 µM
Cc1cc(N2CCCC2)n2nc(C)c(-c3ccccc3)c2n1	7.9 µM (active)
Cc1cccc(NC(=O)C2CCCN2S(=O)(=O)c2ccc(F)cc2)c1C (stereo not given)	> 76.9 µM
CC1(C)Oc2ccc(C(=O)N3CCOCC3)cc2N(CC(=O)Nc2ccccc2)C1=O	> 76.9 µM
CCCCC(=O)Nc1ccc2c(c1)OCCO2	> 76.9 µM
O=C(CSc1nnc(-c2cnccn2)n1Cc1ccco1)c1ccc(Cl)c(Cl)c1	> 76.9 µM
C=CCn1c(SCc2cc(C(=O)OC)c(C)o2)nnc1-c1ccncc1	> 76.9 µM

SMILES	Potency
CS(=O)(=O)N(CC(=O)N1CCN(c2cccc(Cl)c2)CC1)c1ccccc1	> 76.9 µM
CCN(CC)S(=O)(=O)N1CCC(C(=O)NC(C)CCc2ccccc2)CC1 (stereo not given)	> 76.9 µM
CCOc1ccc(NC(=O)Nc2ccc(N(C)C(C)=O)cc2)cc1	> 76.9 µM
Cc1ccc(C)n1-c1ccncc1	> 76.9 µM
CC(C)c1nc2oc3c(N4CCN(C)CC4)ncnc3c2c2c1CCC2	8.51 µM (active)
Cc1ccc(-c2noc(CN3CCN(Cc4ccccc4)CC3)n2)cc1	> 76.9 µM
CCOc1ncccc1C(=O)OCc1cn2cc(Cl)ccc2n1	> 76.9 µM
CC1(C)CC(=O)C2=C(C1)NCN(CCCN1CCOCC1)C2	> 76.9 µM
COc1ccc(S(=O)(=O)N2CCCC2)c(C)c1C	> 76.9 µM
CCOC(=O)CSc1nnc(NC(=O)c2cccc(S(=O)(=O)N3CCCC3)c2)s1	> 76.9 µM
Cc1ccc(-c2noc(CCC(N)=O)n2)cc1	> 76.9 µM
COC(=O)c1ccc(C2C3=C(Nc4nnnn42)c2ccccc2OC3)cc1 (stereo not given)	8.19 µM (active)
CCCC(=O)Nc1ccc(C(=O)NCCCn2ccnc2)cc1	6.73 µM (active)
CCC(CC)c1nnc(NS(=O)(=O)Cc2ccccc2)s1	> 76.9 µM
CC(C)CCNC(=O)CN(C(=O)Cn1nnc(-c2ccc(F)cc2)n1)C1CCCC1	> 76.9 µM
Cc1ccccc1-c1nnn(CC(=O)c2ccc(S(=O)(=O)N3CCCC3)cc2)n1	> 76.9 µM
COc1ccc(Cl)cc1NC(=O)C1CC(=O)N(c2ccc(F)cc2)C1 (stereo not given)	> 76.9 µM
Cc1ccc(NC(=O)NCC(c2cccnc2)N2CCOCC2)cc1 (stereo not given)	> 76.9 µM
Cc1cc(C)n(-c2nc(SCC(=O)N3CCCC3)c3c4c(sc3n2)CCCC4)n1	> 76.9 µM
Cc1cc(C)c2nc(N3CCCC3)c(C#N)cc2c1	> 76.9 µM
COc1ccc(-c2nc(-c3ccccc3)no2)c(OC)c1	> 76.9 µM
COc1ccc(-c2nnc(SCC(=O)c3ccco3)n2-c2ccccc2)cc1	> 76.9 µM
COc1ccccc1OCCC(=O)OCC(=O)NC(=O)NC(C)(C)C	> 76.9 µM

SMILES	Potency
CC(=O)Nc1ccc(S(=O)(=O)NCCc2ccccc2)cc1	> 76.9 µM
N#CC(C(N)=O)=C1CCC2(CC1)OCCCCO2	> 76.9 µM
O=C(CSc1nnc(-c2ccco2)n1CC1CCCO1)c1ccccc1 (stereo not given)	> 76.9 µM
O=C1N(Cc2ccc3c(c2)OCO3)c2ccccc2C1(O)c1c[nH]c2ccccc12 (stereo not given)	> 76.9 µM
CC1CCCCN1CC(=O)NCc1ccc2c(c1)OCO2 (stereo not given)	> 76.9 µM
Cc1cc(C)cc(N(C(C)C(=O)Nc2c(C)n(C)n(-c3ccccc3)c2=O)S(C)(=O)=O)c1 (stereo not given)	> 76.9 µM
O=c1ccc2cc(S(=O)(=O)N3CCN(c4ccccc4)CC3)ccc2o1	> 76.9 µM
CCCC(=O)Nc1ccc2c(c1)nc1n2CCSC1	> 76.9 µM
O=C(NCc1cn2ccsc2n1)Nc1ccc(Cl)cc1	> 76.9 µM
CCOc1ccccc1C1C(C(=O)OC)=CN(C)C=C1C(=O)OC	> 76.9 µM
CC1CCN(C(=O)Cn2cc(C(=O)c3ccco3)c3ccccc32)CC1	12.7 µM (active)
CCc1ccccc1N(CC(=O)N1CCN(c2ccccc2F)CC1)S(C)(=O)=O	> 76.9 µM
C=CCn1c(C(C)NC(=O)CC)nc2ccccc21 (stereo not given)	> 76.9 µM
CCOc1ccccc1C(=O)NCCCn1ccnc1	> 76.9 µM
Cn1c(CN2CCOCC2)nc2cc(NC(=O)c3ccc(Cl)cc3)ccc21	52.2 µM
CC1(C)CC(CCC(=O)Nc2ccccc2Cl)C(=O)O1 (stereo not given)	> 76.9 µM
CCc1nnc(NC(=O)c2ccc(S(=O)(=O)NC3CCCCC3)cc2)s1	9.65 µM (active)
O=S(=O)(c1cccc(-c2nnc(SC(F)F)n2-c2ccccc2)c1)N1CCCCC1	> 76.9 µM
COc1ccc(CCn2c(-c3ccco3)nc3nc4ccccc4nc32)cc1OC	> 76.9 µM
CN(C(=O)COc1ccccc1)c1nnc(-c2ccncc2)s1	> 76.9 µM
CCCn1c(=O)c(-c2ccccc2)c(O)c2ccccc21	> 76.9 µM
c1ccc(CCc2nc(-c3ccncc3)no2)cc1	> 76.9 µM
O=C(Cn1c(=S)nc2ccccn21)N1CCc2ccccc2C1	> 76.9 µM

SMILES	Potency
COC(=O)c1ccc(C2NC(=O)NC(C)=C2C(=O)N(C)C)cc1 (stereo not given)	> 76.9 µM
CCC(=O)Nc1cccc(NC(=O)CSc2nnc(-c3ccc(NS(C)(=O)=O)cc3)n2C)c1	> 76.9 µM
COCCCn1c(CCC(=O)O)ccc1-c1ccc(F)cc1	> 76.9 µM
Cc1cc(C)nc(NC(=O)Nc2ccccc2C(F)(F)F)n1	> 76.9 µM
O=C(O)c1ccc(-n2cccc2)cc1O	> 76.9 µM
CC(C)NS(=O)(=O)c1ccc(CCC(=O)N2CCOCC2)cc1	> 76.9 µM
Cc1occc1C(=O)Nc1cccc(Cn2cccn2)c1	> 76.9 µM
COC(=O)Cc1c(C)c2ccc(OCC(=O)NCc3ccc4c(c3)OCO4)cc2oc1=O	> 76.9 µM
CC(C)CCNc1nc(N2CCCC2)c2c(c1C#N)CCN(C)C2	12.7 µM (active)
CC(=O)N1CCC(C(=O)Nc2nc(-c3ccccc3)ns2)CC1	7.19 µM (active)
O=C(O)CCC(=O)N(Cc1cccs1)Cc1cccs1	> 76.9 µM
COc1ccc(C2C(C(=O)Nc3ccccc3OC)=C(C)Nc3nnnn32)c(OC)c1 (stereo not given)	> 76.9 µM
CC(C)N(C(=O)COC(=O)c1ccccc1C(=O)N1CCN(c2ccc(F)cc2)CC1)C(C)C	> 76.9 µM
CCOc1cc(C2C(C(=O)OC)=CN(C3CCCC3)C=C2C(=O)OC)cc(Br)c1O	6.06 µM (active)
CC1(C)CC(=O)C=C(NCCCN2CCCC2=O)C1	> 76.9 µM
O=C(O)C1CCCN1S(=O)(=O)c1ccc2c(c1)CCC2 (stereo not given)	> 76.9 µM
COc1ccc(-n2c(C)nc3c(cnn3-c3ccccc3)c2=O)cc1	> 76.9 µM
O=C(NCCCN1CCOCC1)c1cc(-c2ccc(Cl)cc2)on1	> 76.9 µM
CCOC(=O)CSc1nnc(-c2ccco2)n1C	> 76.9 µM
O=C(C1CCC(C(=O)N2CCCC2)CC1)N1CCCC1 (stereo not given)	> 76.9 µM
CCOC(=O)N1CCN(C(=O)C2CCN(S(C)(=O)=O)CC2)CC1	> 76.9 µM

Reference: PubChem BioAssay AID360 (National Center for Advancing Translational Sciences (NCATS), 2006)
